Results published in PubChem BioAssay (Tox21).
Inconclusive results are not listed. Calls of active or inactive are those of the source. Unless noted, the call rests on the fitted dose curve; in most records, active means well fitted curve in the direction sought with a large enough effect in the repeat runs; inconclusive means weak or mixed curves; inactive means no such curve, though single readings can be large; an effect the other way counts as inactive or inconclusive.

Assays:
[1] = qHTS assay to test for compound auto fluorescence at 460 nm (blue) in HEK293 cell free culture (AID 720681)
Summary of the method: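 Blue fluorescence (Ex 405/Em 460 nm, triamterene-equivalent) was read immediately after pin transfer of compound or DMSO into medium (DMEM, 10% FBS) without cells.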

[2] = qHTS assay to test for compound auto fluorescence at 535 nm (green) in HEK293 cell free culture (AID 720682)
Summary of the method: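 Measurement is a direct plate read of green fluorescence (485 nm in, 535 nm out) after compound addition to serum-supplemented DMEM lacking cells, with fluorescein used to express intensities.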

[3] = qHTS assay to test for compound auto fluorescence at 590 nm (red) in HEK293 cell free culture (AID 720683)
Summary of the method: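 Red-channel autofluorescence of compounds in culture medium (DMEM, 10% FBS), no cells, measured at 540/590 nm. Rose Bengal sodium is the reference fluorophore for equivalence.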

[4] = qHTS assay to test for compound auto fluorescence at 590 nm (red) in HepG2 cell free culture (AID 720684)
Summary of the method: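 Cell-free; medium MEM + 10% FBS; compound or DMSO added by pintool; read Ex 540/Em 590 nm; Rose Bengal sodium as red reference fluorophore.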

[5] = qHTS assay to test for compound auto fluorescence at 460 nm (blue) in HepG2 cell free culture (AID 720685)
Summary of the method: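 Cell-free plates of MEM plus 10% FBS received 23 nL compound or DMSO vehicle; blue-channel (405/460 nm) intensity scored against triamterene as reference fluorophore.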

[6] = qHTS assay to test for compound auto fluorescence at 535 nm (green) in HepG2 cell free culture (AID 720686)
[7] = qHTS assay to test for compound auto fluorescence at 460 nm (blue) in HepG2 cells (AID 720687)
Summary of the method: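 Blue-channel autofluorescence (Ex/Em 405/460 nm, triamterene-equivalent) was measured after 1 hr compound exposure at 37 C, 5% CO2. Cells were HepG2, plated overnight at 37 C in MEM plus 10% FBS.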

[8] = biological target: Glucocorticoid receptor (Homo sapiens) (UniProt P04150); assay: qHTS assay to identify small molecule agonists of the glucocorticoid receptor (GR) signaling pathway (AID 720691; active means well fitted activation curve with a large enough effect in the signal ratio in the repeat runs, not every such curve was filed as active; the % refers to the signal ratio)
Summary of the method: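 A HeLa cervical cancer line expressing GR and a glucocorticoid response element-driven beta-lactamase gene is treated with compounds for 18 h; LiveBLAzer B/G FRET substrate is then applied and fluorescence read.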

[9] = biological target: Glucocorticoid receptor (Homo sapiens) (UniProt P04150); assay: qHTS assay to identify small molecule antagonists of the glucocorticoid receptor (GR) signaling pathway (AID 720692; active means well fitted inhibition curve with a large enough effect in the signal ratio in the repeat runs, not every such curve was filed as active; the % refers to the signal ratio)
Summary of the method: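 GRE-bla HeLa line, dex-stimulated (5 nM final). Compound exposure 18 h, 37 C. Beta-lactamase FRET read after 2 h RT substrate.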

[10] = qHTS assay to identify small molecule antagonists of the glucocorticoid receptor (GR) signaling pathway - cell viability counter screen (AID 720693); further: nearly all actives have a fitted effect of over 55% in size
[11] = qHTS assay for identifying genotoxic compounds that show differential cytotoxicity against isogenic chicken DT40 cell lines with known DNA damage response pathways - wild type cell line (AID 743012); further: nearly all actives have a fitted effect of over 60% in size; further: potency means the concentration at half of the fitted maximal effect
Summary of the method: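 300 wt DT40 cells/well; cpd (DMSO) pintool-transferred after ~0.5 h at 37 C/5% CO2; 40 h incubation; CellTiter-Glo added, 30 min RT; luminescence read.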

[12] = qHTS assay for identifying genotoxic compounds that show differential cytotoxicity against isogenic chicken DT40 cell lines with known DNA damage response pathways - Rev3 mutant cell line (AID 743014); further: nearly all actives have a fitted effect of over 55% in size; further: potency means the concentration at half of the fitted maximal effect
[13] = qHTS assay for identifying genotoxic compounds that show differential cytotoxicity against isogenic chicken DT40 cell lines with known DNA damage response pathways - Rad54/Ku70 mutant cell line (AID 743015); further: nearly all actives have a fitted effect of over 60% in size; further: potency means the concentration at half of the fitted maximal effect
[14] = qHTS assay to identify small molecule antagonists of the androgen receptor (AR) signaling pathway - cell viability counter screen (AID 743033; further: nearly all actives have a fitted effect of over 45% in size)
[15] = qHTS assay to identify small molecule antagonists of the androgen receptor (AR) signaling pathway using the MDA cell line - cell viability counter screen (AID 743041; further: nearly all actives have a fitted effect of over 45% in size)
Summary of the method: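 Viability read by CellTiter-Fluor fluorescence in the same wells as the antagonist screen, added after 15.5 h of a 16 h, 37C exposure. Human breast carcinoma MDA-kb2 AR-luc cells, compounds co-dosed with agonist R1881.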

[16] = biological target: Androgen receptor (Homo sapiens) (UniProt P10275); assay: qHTS assay to identify small molecule antagonists of the androgen receptor (AR) signaling pathway (AID 743035; active means well fitted inhibition curve with a large enough effect in the signal ratio in the repeat runs, not every such curve was filed as active; the % refers to the signal ratio)
Summary of the method: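 In this cell-based reporter screen, compounds were tested in concentration series against R1881-activated HEK293 cells expressing beta-lactamase under UAS control; after 16 h at 37C, FRET substrate was added and fluorescence read 2 h later.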

[17] = biological target: Androgen receptor (Homo sapiens) (UniProt P10275); assay: qHTS assay to identify small molecule agonists of the androgen receptor (AR) signaling pathway (AID 743036; active means well fitted activation curve with a large enough effect in the signal ratio in the repeat runs, with a control signal flat, not every such curve was filed as active; the % refers to the signal ratio)
Summary of the method: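 Beta-lactamase under UAS control, stably integrated in HEK293 GripTite cells, reports receptor activation. After 16 h compound treatment, cells received FRET substrate for 2 h at room temperature before fluorescence reading.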

[18] = biological target: Androgen receptor (Homo sapiens) (UniProt P10275); assay: qHTS assay to identify small molecule agonists of the androgen receptor (AR) signaling pathway using the MDA cell line (AID 743040; further: nearly all actives have a fitted effect of over 20% in size)
Summary of the method: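 Luciferase agonist assay: 16 h compound exposure at 37C without CO2 in MDA-kb2 AR-luc cells, whose MMTV promoter responds to both AR and GR. Luminescence measured after 30 min room-temperature incubation with ONE-Glo.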

[19] = biological target: Androgen receptor (Homo sapiens) (UniProt P10275); assay: qHTS assay to identify small molecule antagonists of the androgen receptor (AR) signaling pathway using the MDA cell line (AID 743042; further: nearly all actives have a fitted effect of over 55% in size)
Summary of the method: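 Antagonist mode: compounds plus R1881 agonist added to MDA-kb2 AR-luc cells, incubated 16 h at 37C. Luciferase reporter luminescence quantified, with multiplexed CellTiter-Fluor readout for cell viability.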
On the % scale 0 is the no-effect control and ±100 the full control effect.

Sequence of Glucocorticoid receptor (Homo sapiens) (P04150 whole entry, looked up): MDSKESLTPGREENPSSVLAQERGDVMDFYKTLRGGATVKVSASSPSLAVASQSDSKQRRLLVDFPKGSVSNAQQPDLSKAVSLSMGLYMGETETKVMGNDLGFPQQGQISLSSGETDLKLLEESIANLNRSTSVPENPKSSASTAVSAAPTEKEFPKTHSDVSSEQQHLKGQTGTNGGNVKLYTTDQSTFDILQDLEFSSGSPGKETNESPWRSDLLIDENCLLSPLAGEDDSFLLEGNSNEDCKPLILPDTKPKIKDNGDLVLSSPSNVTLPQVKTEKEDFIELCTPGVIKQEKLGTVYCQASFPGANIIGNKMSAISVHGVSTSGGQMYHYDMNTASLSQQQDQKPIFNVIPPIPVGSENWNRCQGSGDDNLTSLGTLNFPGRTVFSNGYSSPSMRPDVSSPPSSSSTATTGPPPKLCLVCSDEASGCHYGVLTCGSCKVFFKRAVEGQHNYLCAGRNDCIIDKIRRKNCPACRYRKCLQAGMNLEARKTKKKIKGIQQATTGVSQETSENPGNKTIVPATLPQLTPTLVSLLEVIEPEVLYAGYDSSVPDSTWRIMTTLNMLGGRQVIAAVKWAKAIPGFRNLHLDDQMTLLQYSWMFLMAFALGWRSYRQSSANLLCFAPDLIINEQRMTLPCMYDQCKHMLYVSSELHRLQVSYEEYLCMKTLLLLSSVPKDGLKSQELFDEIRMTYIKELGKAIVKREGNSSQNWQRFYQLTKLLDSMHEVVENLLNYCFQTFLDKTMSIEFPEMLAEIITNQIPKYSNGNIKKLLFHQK
Sequence of Androgen receptor (Homo sapiens) (P10275 whole entry, looked up): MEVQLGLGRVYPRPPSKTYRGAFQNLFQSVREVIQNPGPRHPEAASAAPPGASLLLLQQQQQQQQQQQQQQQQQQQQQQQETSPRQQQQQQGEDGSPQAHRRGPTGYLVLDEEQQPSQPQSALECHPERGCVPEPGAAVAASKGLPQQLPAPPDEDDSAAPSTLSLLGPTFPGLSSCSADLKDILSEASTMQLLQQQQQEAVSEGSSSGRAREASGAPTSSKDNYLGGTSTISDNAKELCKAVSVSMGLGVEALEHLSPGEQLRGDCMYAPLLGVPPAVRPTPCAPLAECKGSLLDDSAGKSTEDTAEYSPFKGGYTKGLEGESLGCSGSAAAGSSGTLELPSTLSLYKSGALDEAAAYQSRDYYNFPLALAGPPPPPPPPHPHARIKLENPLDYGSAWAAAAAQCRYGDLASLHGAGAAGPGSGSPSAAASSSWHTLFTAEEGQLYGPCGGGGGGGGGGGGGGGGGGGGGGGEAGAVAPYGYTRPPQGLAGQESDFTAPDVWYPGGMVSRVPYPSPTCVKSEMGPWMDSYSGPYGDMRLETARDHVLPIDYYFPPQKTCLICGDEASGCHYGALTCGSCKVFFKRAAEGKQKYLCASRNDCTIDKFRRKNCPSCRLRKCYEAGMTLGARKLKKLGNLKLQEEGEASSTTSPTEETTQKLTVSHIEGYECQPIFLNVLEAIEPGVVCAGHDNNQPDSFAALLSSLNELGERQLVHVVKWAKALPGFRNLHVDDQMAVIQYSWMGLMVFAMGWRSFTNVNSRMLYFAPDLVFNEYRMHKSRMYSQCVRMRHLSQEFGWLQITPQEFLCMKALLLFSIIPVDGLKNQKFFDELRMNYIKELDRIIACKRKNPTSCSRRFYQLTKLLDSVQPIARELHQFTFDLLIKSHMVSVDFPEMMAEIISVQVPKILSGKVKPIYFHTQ

CCCCCCCCOS(=O)(=O)O
inactive: outcome [1] | outcome [2] | outcome [3] | outcome [4] | outcome [5] | outcome [6] | outcome [7] | Potency [8] | outcome [9] | outcome [10] | Potency [11] | Potency [12] | Potency [13] | Potency [14] | Potency [15]

CC(=O)NCCCCCC(=O)O
inactive: outcome [1] | outcome [2] | outcome [3] | outcome [4] | outcome [6] | outcome [7] | outcome [10] | Potency [11] | Potency [13] | Potency [14] | Potency [15]

CCN(C)C(=O)Oc1cccc([C@H](C)N(C)C)c1
inactive: outcome [1] | outcome [2] | outcome [3] | outcome [4] | outcome [5] | outcome [6] | outcome [7] | Potency [8] | outcome [9] | outcome [10] | Potency [11] | Potency [13] | Potency [14] | Potency [16] | outcome [17] | outcome [18] | Potency [15] | Potency [19]

C=C(C)C(=O)OCCOP(=O)(O)OCCOC(=O)C(=C)C
inactive: outcome [1] | outcome [2] | outcome [3] | outcome [4] | outcome [6] | outcome [7] | Potency [8] | outcome [9] | outcome [10] | Potency [11] | Potency [12] | Potency [13] | Potency [14] | Potency [15]

OCCC(F)(F)C(F)(F)C(F)(F)C(F)(F)C(F)(F)C(F)(F)C(F)(F)C(F)(F)F
inactive: outcome [1] | outcome [2] | outcome [3] | outcome [4] | outcome [5] | outcome [6] | outcome [7] | outcome [10] | Potency [11] | Potency [12] | Potency [13] | outcome [17] | outcome [18] | Potency [15] | Potency [19]

CCC(C=O)CC
inactive: outcome [1] | outcome [2] | outcome [3] | outcome [4] | outcome [5] | outcome [6] | outcome [7] | Potency [8] | outcome [10] | Potency [11] | Potency [13] | Potency [14] | Potency [15]

CC(=O)OC(C)OC(=O)C(C)c1ccc(-c2ccccc2)c(F)c1 (stereo not given)
inactive: outcome [1] | outcome [2] | outcome [3] | outcome [4] | outcome [6] | outcome [7] | Potency [8] | outcome [9] | Potency [11] | Potency [12] | Potency [14] | Potency [16] | outcome [17] | outcome [18] | Potency [15] | Potency [19]

CN(C)C(=O)CNC(=O)Cc1ccccc1
inactive: outcome [1] | outcome [2] | outcome [3] | outcome [4] | outcome [6] | outcome [7] | Potency [8] | outcome [9] | outcome [10] | Potency [11] | Potency [12] | Potency [13] | Potency [14] | Potency [15]

CCO[Si](CCCS)(OCC)OCC
inactive: outcome [1] | outcome [2] | outcome [3] | outcome [4] | outcome [5] | outcome [6] | outcome [7] | Potency [8] | outcome [9] | outcome [10] | Potency [11] | Potency [13] | Potency [14] | Potency [15]

Brc1ccc(-c2ccccc2)cc1
inactive: outcome [1] | outcome [2] | outcome [3] | outcome [4] | outcome [5] | outcome [6] | outcome [7] | Potency [8] | outcome [10] | Potency [11] | Potency [12] | Potency [15]

O=C(CCN1CCN(CCO)CC1)N1c2ccccc2Sc2ccc(C(F)(F)F)cc21
active: Potency [11] 26.6 µM | Potency [12] 29.8 µM | Potency [13] 29.8 µM
inactive: outcome [1] | outcome [2] | outcome [3] | outcome [4] | outcome [6] | outcome [7] | outcome [10] | Potency [14] | Potency [16] | outcome [17] | outcome [18] | Potency [15] | Potency [19]

Nc1ccc2cc(S(=O)(=O)O)cc(O)c2c1
inactive: outcome [1] | outcome [2] | outcome [3] | outcome [4] | outcome [6] | outcome [10] | Potency [11] | Potency [12] | Potency [13] | Potency [14] | Potency [16] | outcome [17] | outcome [18] | Potency [15] | Potency [19]

O=S(O)(O)=S
inactive: fluorescence, % of fluorescent control [1] -0.0004% [at 3.72 µM] | activity change [2] -0.0159% [at 3.72 µM] | fluorescence, % of fluorescent control [3] -0.356% [at 3.72 µM] | fluorescence, % of Rose Bengal [4] -0.0109% [at 3.72 µM] | fluorescence, % of fluorescent control [5] -0.093% [at 3.72 µM] | fluorescence, % of fluorescein control [6] 0.0353% [at 3.72 µM] | fluorescence, % of fluorescent control [7] -0.0508% [at 3.72 µM] | viability change, negative = cytotoxic [10] -8.56% [at 7.04 µM] | activity change, negative = cytotoxicity [11] -4.81% [at 8.52 µM] | activity, negative = cytotoxicity [12] 5.56% [at 8.53 µM] | activity change, negative = cytotoxicity [13] -5.32% [at 8.55 µM] | viability change, negative = cytotoxic [15] -5.99% [at 8.47 µM]
